The results in this text go back to PubChem BioAssay (NCATS).

Records with an inconclusive call do not appear. Calls of active or inactive are those of the source. Unless noted, calls follow the shape of the full dose curve.

Assay [1] is described as follows: Primary qHTS for inhibitors of SARS-S pseudo-typed particle cell entry (AID 1479145). Also: nearly all actives have a fitted effect of over 45% in size. Also: potency is read from the fitted curve at half-maximal effect. As to activity change, negative = inhibition: % is scaled to controls: 0 for no effect and ±100 for the full control effect. Conditions: outcome: dose series up to 57.1 µM unless noted.
Assay [2] can be described thus: Primary qHTS for Huh7 cytotoxicity: counterscreen for inhibitors of MERS-S pseudotyped particle cell entry (AID 1479147). Also: potency is read from the fitted curve at half-maximal effect. As to activity change, negative = cytotoxicity: % is scaled to controls: 0 for no effect and ±100 for the full control effect. The conditions noted are these: outcome: dose series up to 57.1 µM unless noted. Background: In qHTS, concentration-response curves come from the screen itself.
Assay [3] is described as follows: Primary qHTS for inhibitors of MERS-S pseudo-typed particle cell entry (AID 1479149). Also: nearly all actives have a fitted effect of over 60% in size. Also: potency is read from the fitted curve at half-maximal effect. As to activity change, negative = inhibition: % is scaled to controls: 0 for no effect and ±100 for the full control effect. Conditions: outcome: dose series up to 57.1 µM unless noted.
A short description of assay [4]: Primary qHTS to identify inhibitors of SARS-CoV-2 cell entry (AID 1645846). Also: nearly all actives have a fitted effect of over 45% in size. Also: potency is read from the fitted curve at half-maximal effect. The conditions noted are these: SARS-CoV-2 pseudovirus cell entry assay, luminescence; activity change, negative = inhibition: at 57.1 µM (top of the series) unless noted. Summed up: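 Entry measured by luciferase signal 48 h after adding SARS-CoV-2-S pseudotyped MLV particles to HEK293-ACE2 cells preincubated 1 h with compounds. Normalisation: bald particles and spike particles.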

The nature of assay [5]: Primary qHTS for Vero E6 cytotoxicity: counterscreen for inhibitors of SARS-S pseudo-typed particle cell entry (AID 1479150). As to activity change, negative = cytotoxicity: % is scaled to controls: 0 for no effect and ±100 for the full control effect. The conditions noted are these: outcome: dose series up to 57.1 µM unless noted.
Assay [6] is described as follows: Cytotoxicity counterscreen for inhibitors of SARS-CoV-2 cell entry (AID 1645845). Also: nearly all actives have a fitted effect of over 50% in size. Also: potency is read from the fitted curve at half-maximal effect. The conditions noted are these: outcome: dose series up to 57.1 µM unless noted. Summed up: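 48 h compound treatment (after 1 h preincubation), HEK293-ACE2 cells, 37 C/5% CO2; ATP luminescence endpoint; normalized to cell wells and media blanks.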
A general note: A counterscreen serves to expose hits that act by an unwanted route or on another target.

For assay [7], the target named is Nuclear receptor subfamily 1 group I member 3 (Homo sapiens) (UniProt Q14994). Nature of the assay: Primary qHTS for antagonist of constitutive androstane receptor (CAR) against the NCATS DSHEA and TCM libraries (AID 1794836; active = well fitted curve in the direction sought with a large enough effect; an effect the other way counts as inactive or inconclusive;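 also: HepG2 cells stably expressing hCAR with CYP2B6 luciferase reporter stimulated by CITCO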). Summed up: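 Antagonist mode: CAR reporter luminescence (ONE-Glo) in HepG2-CYP2B6-hCAR cells stimulated with 48 uM CITCO (final) over 24 h at 37 C, compounds titrated; viability read first by CellTiter-Fluor fluorescence.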

Assay [8] in a line: KB-8-5-11 P-gp reporter qHTS against the NCATS DSHEA and TCM libraries (AID 1919977; active = well fitted curve in the direction sought with a large enough effect; an effect the other way counts as inactive or inconclusive; also: 0% is about no effect). Summed up: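 CellTiter-Glo luminescence measured viability after ~72 h exposure (37C, 5% CO2) of KB-8-5-11 cervical adenocarcinoma cells overexpressing P-gp. Colchicine was omitted during assay. Substances were tested as titrations.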
Assay [9] deals with Glutathione peroxidase 1 (Homo sapiens) (UniProt P07203). Nature of the assay: Primary qHTS Assay for Inhibitors of Recombinant Selenoprotein Glutathione Peroxidase 1 (GPX1) (AID 1845191; active = well fitted curve in the direction sought with a large enough effect; an effect the other way counts as inactive or inconclusive; also: nearly all actives have a fitted effect of over 65% in size). Summed up: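 10 nM GPX1 + cpd, 30 min RT; start w/ 1 mM GSH, 0.5 mM cumene hydroperoxide, 0.5 mM NADPH, 100 nM GR, 0.01% BSA; buffer 50 mM Tris-HCl pH 7.5, 2 mM EDTA, 150 mM NaCl; Fl 340/450, 0 & 15 min.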

The target in assay [10] is Phospholipid hydroperoxide glutathione peroxidase GPX4 (Homo sapiens) (UniProt P36969). Briefly: Primary qHTS Assay for Inhibitors of Recombinant Selenoprotein Glutathione Peroxidase 4 (GPX4) (AID 1845192; active = well fitted curve in the direction sought with a large enough effect; an effect the other way counts as inactive or inconclusive; also: nearly all actives have a fitted effect of over 65% in size). Summed up:
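NADPH consumption, followed by fluorescence at 340/450 nm between 0 and 15 min, reports GPX4 activity via coupled glutathione reductase (100 nM). Enzyme 200 nM was pre-exposed to compound 30 min; 0.5 mM cumene hydroperoxide and 1 mM GSH served as substrates.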

Assay [11] is described as follows: Confirmatory qHTS for VERO E6 Cytotoxicity Assay: Counterscreen for SARS-CoV-2 CPE Assay (AID 1508605). Also: % is scaled to controls: 0 for no effect and ±100 for the full control effect; nearly all actives have a fitted effect of over 60% in size.
The nature of assay [12]: qHTS profiling of the MIPE4 collection as inhibitors of Plasmodium falciparum (3D7) proliferation (AID 743344; call rule not given here;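 also: scaled between DMSO vehicle wells and 0.29 µM artemisinin as full inhibition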). Conditions: P. falciparum 3D7 in erythrocytes, SYBR Green DNA fluorescence, 72 h; at 28.5 µM (top of the series). Summed up: (§1)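 Erythrocytes infected with P. falciparum (0.3% parasitemia, 2.5% hematocrit) incubated with compounds 72 h at 37 C, 5% CO2. Lysis with saponin/Triton buffer containing SYBR Green I, overnight at room temperature in the dark; DNA fluorescence (485/535 nm) normalised to 0.29 uM artemisinin and DMSO.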

Assay [13] in a line: qHTS profiling of the MIPE4 collection as inhibitors of Plasmodium falciparum (DD2) proliferation (AID 743345; call rule not given here). Conditions: P. falciparum Dd2 in erythrocytes, SYBR Green DNA, 72 h; at 28.5 µM (top of the series). Summed up:
as §1

Assay [14] can be described thus: qHTS profiling of the MIPE4 collection as inhibitors of Plasmodium falciparum (DD2) proliferation (Rep 2) (AID 743346; call rule not given here). The conditions noted are these: P. falciparum Dd2 in erythrocytes, SYBR Green DNA, 72 h; at 28.5 µM (top of the series). Summed up:
as §1

The target of assay [15] is Cytochrome P450 2D6 (Homo sapiens) (UniProt P10635). Nature of the assay: Cytochrome P450 family 2 subfamily D member 6 (CYP2D6) small molecule antagonists: luciferase biochemical (cell-free) qHTS assay (AID 1645840; active = well fitted curve in the direction sought with a large enough effect in the repeat runs; an effect the other way counts as inactive or inconclusive; also: potency is read from the fitted curve at half-maximal effect; nearly all actives have a fitted effect of over 55% in size). Summed up: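 P450-Glo luminescent screen: recombinant CYP2D6 enzyme–proluciferin substrate mix preincubated with compound 10 min at room temperature, then NADPH regeneration added for 1 h at room temperature. Detection reagent added for 20 min; luciferin light read as relative luminescence units.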

The target in assay [16] is Cytochrome P450 2C9 (Homo sapiens) (UniProt P11712). Briefly: Cytochrome P450 family 2 subfamily C member 9 (CYP2C9) small molecule antagonists: luciferase biochemical (cell-free) qHTS assay (AID 1645842; active = well fitted curve in the direction sought with a large enough effect in the repeat runs; an effect the other way counts as inactive or inconclusive; also: potency is read from the fitted curve at half-maximal effect; nearly all actives have a fitted effect of over 55% in size). Summed up: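 Luminescence, after 20 min with luciferin detection reagent, reflected CYP2C9 turnover during a 1 h NADPH-driven reaction at 37C. Enzyme-substrate mix contained 0.4% bovine serum albumin and was preincubated with compound 10 min at room temperature.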
Chain of Cytochrome P450 2C9 (Homo sapiens) (P11712 whole entry, looked up): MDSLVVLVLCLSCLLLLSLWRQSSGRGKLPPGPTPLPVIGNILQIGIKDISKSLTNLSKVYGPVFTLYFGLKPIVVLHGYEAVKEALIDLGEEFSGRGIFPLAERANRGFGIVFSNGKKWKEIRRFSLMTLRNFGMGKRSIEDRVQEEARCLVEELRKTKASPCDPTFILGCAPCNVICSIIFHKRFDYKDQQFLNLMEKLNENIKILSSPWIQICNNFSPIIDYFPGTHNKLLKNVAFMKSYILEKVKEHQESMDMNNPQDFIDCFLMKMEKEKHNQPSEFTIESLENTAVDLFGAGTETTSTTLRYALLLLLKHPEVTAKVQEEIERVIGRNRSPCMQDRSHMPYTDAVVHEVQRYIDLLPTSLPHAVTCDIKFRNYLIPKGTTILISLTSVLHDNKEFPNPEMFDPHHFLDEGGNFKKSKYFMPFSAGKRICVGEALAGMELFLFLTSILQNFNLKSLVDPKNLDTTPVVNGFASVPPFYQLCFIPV

Chain of Glutathione peroxidase 1 (Homo sapiens) (P07203 whole entry, looked up): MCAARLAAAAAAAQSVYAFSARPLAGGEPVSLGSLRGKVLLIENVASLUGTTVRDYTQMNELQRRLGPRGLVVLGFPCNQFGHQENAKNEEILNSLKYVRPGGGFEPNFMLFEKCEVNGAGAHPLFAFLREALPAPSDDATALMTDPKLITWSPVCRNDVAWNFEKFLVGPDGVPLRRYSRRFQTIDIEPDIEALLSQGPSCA
Chain of Phospholipid hydroperoxide glutathione peroxidase GPX4 (Homo sapiens) (P36969 whole entry, looked up): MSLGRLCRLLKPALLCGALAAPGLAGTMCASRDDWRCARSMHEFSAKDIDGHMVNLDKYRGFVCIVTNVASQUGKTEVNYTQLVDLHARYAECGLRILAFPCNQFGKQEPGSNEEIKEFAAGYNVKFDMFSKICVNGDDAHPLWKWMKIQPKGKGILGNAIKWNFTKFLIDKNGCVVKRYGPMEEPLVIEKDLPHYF
Chain of Nuclear receptor subfamily 1 group I member 3 (Homo sapiens) (Q14994 whole entry, looked up): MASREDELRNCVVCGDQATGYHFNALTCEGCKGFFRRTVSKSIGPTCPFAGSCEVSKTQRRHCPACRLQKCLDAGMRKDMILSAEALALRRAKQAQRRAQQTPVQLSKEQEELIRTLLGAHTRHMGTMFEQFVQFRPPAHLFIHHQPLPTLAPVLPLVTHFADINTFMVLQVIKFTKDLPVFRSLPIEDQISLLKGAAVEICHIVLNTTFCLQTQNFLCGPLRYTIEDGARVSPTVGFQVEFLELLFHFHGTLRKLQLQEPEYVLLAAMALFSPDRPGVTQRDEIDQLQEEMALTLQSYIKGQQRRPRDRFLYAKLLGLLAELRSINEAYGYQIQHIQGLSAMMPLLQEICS
Chain of Cytochrome P450 2D6 (Homo sapiens) (P10635 whole entry, looked up): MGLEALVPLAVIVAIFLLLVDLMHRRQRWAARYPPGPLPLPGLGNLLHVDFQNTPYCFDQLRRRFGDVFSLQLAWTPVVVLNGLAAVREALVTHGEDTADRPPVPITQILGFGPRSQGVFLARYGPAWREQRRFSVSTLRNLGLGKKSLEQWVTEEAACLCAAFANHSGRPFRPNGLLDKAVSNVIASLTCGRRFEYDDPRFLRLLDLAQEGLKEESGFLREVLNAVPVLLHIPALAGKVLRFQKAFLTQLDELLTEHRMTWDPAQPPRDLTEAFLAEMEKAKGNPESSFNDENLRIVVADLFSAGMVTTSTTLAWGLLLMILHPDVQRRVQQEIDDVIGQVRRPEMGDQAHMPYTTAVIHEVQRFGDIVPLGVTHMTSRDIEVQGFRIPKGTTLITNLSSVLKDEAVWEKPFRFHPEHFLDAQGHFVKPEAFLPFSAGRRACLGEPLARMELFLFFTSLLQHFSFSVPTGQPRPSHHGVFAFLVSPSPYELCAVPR

In the case of `CC(C)=C/C(C)=N\Nc1nncc2ccccc12`, the Potency result in [1], in assay [2], in assay [3] and in assay [4] was “inactive” throughout.

With `CN[C@H]1C(=O)N[C@@H]2Cc3ccc(cc3)Oc3cc4cc(c3O[C@@H]3O[C@H](C(=O)O)[C@@H](O)[C@H](O)[C@H]3NC(=O)CCCCCCCCC(C)C)Oc3ccc(cc3Cl)[C@@H](O)[C@@H]3NC(=O)[C@H](NC(=O)[C@@H]4NC(=O)[C@@H](NC2=O)c2cc(cc(O)c2Cl)Oc2cc1ccc2O)c1ccc(O)c(c1)-c1c(O[C@H]2O[C@H](CO)[C@@H](O)[C@H](O)[C@@H]2O)cc(O)cc1[C@@H](C(=O)NCCCN(C)C)NC3=O`, the Potency result in assay [1], in [2], in assay [3] and in assay [5] was “inactive” throughout. Moreover, in [4], the activity change, negative = inhibition is 0.0393% [at 27.1 µM].

Turning to `O=C1O[C@H]2[C@H](OC(O)[C@@H]2O)[C@@H]1O` (some centres not stated), the Potency entry in assay [1], in assay [2], in assay [3], in assay [5] and in assay [4] was “inactive” throughout.

Turning to `CCC(C(=O)O)[C@H]1CC[C@H](C)[C@H]([C@@H](C)[C@H](O)[C@H](C)C(=O)[C@H](CC)[C@H]2OC3(C=C[C@@H](O)[C@]4(CC[C@@](C)([C@H]5CC[C@](O)(CC)[C@H](C)O5)O4)O3)[C@H](C)C[C@@H]2C)O1` (some centres not stated), the Potency was 3.98 µM (active) in [1]; 7.94 µM (active) in assay [2]; 0.891 µM (active) in [3]; 2.51 µM (active) in assay [6]; 0.794 µM (active) in [4].

In the case of `Cc1c(OCC(F)(F)F)ccnc1C[S@@](=O)c1nc2ccccc2[nH]1`, the Potency result in [1], in assay [2] and in assay [5] was “inactive” in each case.

As for `CN1C(=O)[C@]23C[C@H]4C(C)(C)[C@]5(CNc6c5ccc5c6OC=CC(C)(C)O5)C[C@@]41CN2CC[C@@]3(C)O`, the Potency result in assay [1], in [2], in assay [3], in assay [5] and in [4] was “inactive” each time.

On to `CS(=O)(=O)c1ccc([C@@H](O)[C@@H](COC(=O)CN)NC(=O)C(Cl)Cl)cc1`, for which the Potency entry in assay [1], in [2], in [3] and in assay [6] was “inactive” in each case.

For `CN[C@@H]1[C@H](O[C@H]2[C@H](O[C@@H]3[C@@H](O)[C@H](O)[C@@H](N=C(N)N)[C@H](O)[C@H]3N=C(N)N)O[C@@H](C)[C@]2(O)C=O)O[C@@H](CO)[C@H](O)[C@H]1O`, the activity change, negative = inhibition was -20.2% [at 11.4 µM] (inactive) in assay [1] and -18.7% [at 11.3 µM] in assay [4]. Moreover, the activity change, negative = cytotoxicity is -3.3% [at 11.4 µM] (inactive) in [2] and -2.76% [at 11.4 µM] (inactive) in assay [5]. In addition, the outcome in assay [3] is “inactive [at 11.4 µM]”. The Potency result in assay [4] is “inactive”.

In the case of `CC[C@H]1CN2CCc3cc(OC)c(OC)cc3C2C[C@@H]1CC1NCCc2cc(OC)c(OC)cc21` (some centres not stated), the Potency in [1] is 5.62 µM (active); in [2], 17.8 µM (active); in assay [3] it was 5.62 µM (active); in assay [4], 1.78 µM (active). Moreover, the Potency entry in assay [5] was “inactive”.

As to `CCCCCC/C=C\CCCCCCCC(=O)O`, the Potency result in assay [1], in assay [2], in [3], in assay [6], in assay [7] and in [8] was “inactive” throughout.

Turning to `CC(=O)[C@@]1(O)CC[C@H]2[C@@H]3CCC4=CC(=O)CC[C@@H]4[C@H]3CC[C@@]21C`, the Potency entry in assay [1], in [2], in assay [3], in [5], in assay [9] and in assay [10] was “inactive” in each case. Moreover, the activity change, negative = inhibition in assay [4] was -22.5%.

Regarding `O=C(/C=C/c1cccc(S(=O)(=O)Nc2ccccc2)c1)NO`, the Potency in [1] was 10 µM (active); in [6], 12.6 µM (active). Further, the Potency entry in assay [2] and in assay [3] was “inactive” throughout. Further, in assay [4], the activity change, negative = inhibition was -13.6%.

As for `CN(C)CC/C=C1\c2ccccc2CSc2ccccc21`, the Potency in [1] and in [4] was 20 µM (active) each time. In addition, the Potency entry in [2], in [5], in [11] and in assay [6] was “inactive” in each case.

Molecule `CN[C@@H]1[C@H](O)[C@H](O[C@@H]2[C@H](O)[C@@H](O[C@H]3O[C@H]([C@@H](C)NC)CC[C@H]3N)[C@@H](N)C[C@H]2N)OC[C@]1(C)O` came in with a parasite growth, % of DMSO control in [12] of 81.2%. This molecule came in with a parasite growth remaining, % of DMSO control (lower = more inhibition) in assay [13] of 98.7%. The parasite growth, % of control (lower = inhibition) in assay [14] is 196%. Also, the outcome in assay [1] and in [3] was “inactive [at 11.4 µM]” each time. Further, the activity change, negative = cytotoxicity was -2.83% [at 11.4 µM] (inactive) in [2] and -14.2% [at 11.4 µM] (inactive) in [5]. In assay [4], the activity change, negative = inhibition was -8.26% [at 11.3 µM].

For `CCCC1C(=O)N2C(N(C)C)=Nc3ccc(C)cc3N2C1=O` (configuration not stated), the Potency entry in assay [1], in assay [2], in assay [3] and in assay [5] was “inactive” throughout. Further, in assay [4], the activity change, negative = inhibition was determined as 2.29% [at 114 µM].

Consider `CCCN(CC)C(CC)C(=O)Nc1c(C)cccc1C` (configuration not stated), for which the Potency entry in assay [1], in [2], in [3] and in assay [5] was “inactive” each time. Further, the activity change, negative = inhibition in assay [4] was -22.8%.

Consider `C=C/C=C/CC1=C(C)[C@H](OC(=O)[C@H]2[C@H](/C=C(\C)C(=O)OC)C2(C)C)CC1=O`, for which the Potency entry in assay [1], in [2], in [3], in assay [5] and in assay [9] was “inactive” in each case.

Take `O=C(NNCS(=O)(=O)O)c1ccncc1`: the Potency result in [1], in assay [2], in assay [3] and in assay [6] was “inactive” each time. In addition, in assay [4], the activity change, negative = inhibition was -23.7%.

With `CC=CC1C(C(=O)OCc2c(F)c(F)c(COC)c(F)c2F)C1(C)C` (configuration not stated), the Potency result in [1], in assay [2], in [3] and in [6] was “inactive” in each case. For the same molecule, the Potency in [15] is 6.74 µM (active); in assay [16], 10.7 µM (active). Further, the activity change, negative = inhibition in assay [4] is -7.64%.

On to `C=C[C@H]1CN2CC[C@H]1C[C@H]2[C@H](O)c1ccnc2ccccc12`, for which the Potency entry in assay [1], in [2], in assay [3], in assay [5], in [9] and in [10] was “inactive” throughout.

`C=C/C=C\CC1=C(C)[C@@H](OC(=O)[C@H]2[C@H](C=C(C)C)C2(C)C)CC1=O`: the Potency result in assay [1], in [2], in [3], in [5] and in assay [9] was “inactive” in each case.
